Conditions in all cases: mRNA level, 48 h; actives raise or lower the signal
Read-out in one assay: HGF (gene 3082)
Put plainly: LTEA_HepaRG_HGF: Life Technologies and Expression Analysis (LTEA) Assay for Hepatocyte Growth Facto (HGF) using HepaRG (AID 2283505). The method, boiled down:
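Read-out is HGF transcript level by qRT-PCR, normalized to three housekeeping genes, fitted bidirectionally against 0.5% DMSO vehicle. Human HepaRG cells received test chemicals for 48 h at up to 100 uM.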

Read-out in assay [1]: Insulin Like Growth Factor 1 (IGF1), IGF1 (gene 3479)
Put plainly: LTEA_HepaRG_IGF1: Life Technologies and Expression Analysis (LTEA) Assay for Insulin Like Growth Factor 1 (IGF1) using HepaRG (AID 2283506). In outline: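 Cells are thawed, plated and cultured 48 h, then exposed in duplicate to chemical (highest 100 uM, half-log steps, 0.5% DMSO) for another 48 h. Total RNA is analysed by Fluidigm qRT-PCR for IGF1 expression relative to vehicle.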

Read-out in assay [2]: Intercellular Adhesion Molecule 1 (ICAM1), ICAM1 (gene 3383)
Put plainly: LTEA_HepaRG_ICAM1: Life Technologies and Expression Analysis (LTEA) Assay for Intercellular Adhesion Molecule 1 (ICAM1) using HepaRG (AID 2283507). The method, boiled down:
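Readout is qRT-PCR mRNA level, normalized to three housekeeping genes and fitted bidirectionally against 0.5% DMSO vehicle. Human HepaRG cultures received compound for 48 h, top concentration 100 uM with half-log dilutions.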

Read-out in assay [3]: Insulin-like growth factor-binding protein 1 (IGFBP1), IGFBP1 (gene 3484)
Put plainly: LTEA_HepaRG_IGFBP1: Life Technologies and Expression Analysis (LTEA) Assay for Insulin-like growth factor-binding protein 1 (IGFBP1) using HepaRG (AID 2283508). In outline: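 Thawed HepaRG cells are plated for 48 h, switched to serum-free induction medium, then dosed in duplicate for another 48 h (100 uM top, half-log steps). Lysates in RLT go to qRT-PCR, and gain or loss of signal is fitted relative to vehicle.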

Read-out in assay [4]: Interleukin 6 (IL6), IL6 (gene 3569)
The experiment in a line: LTEA_HepaRG_IL6: Life Technologies and Expression Analysis (LTEA) Assay for Interleukin 6 (IL6) using HepaRG (AID 2283509). In outline: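 Changes in IL6 mRNA, up or down relative to 0.5% DMSO controls, were derived from concentration-response curves in human HepaRG cells treated for 48 h at up to 100 uM, with ACTB, GAPDH and POLR2A as normalizers.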

Read-out in assay [5]: Interleukin 6 Receptor (IL6R), IL6R (gene 3570)
Put plainly: LTEA_HepaRG_IL6R: Life Technologies and Expression Analysis (LTEA) Assay for Interleukin 6 Receptor (IL6R) using HepaRG (AID 2283510).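 On AC50: TaqMan qRT-PCR signal normalized to ACTB GAPDH and POLR2A housekeeping genes.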 The method, boiled down: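 Cells were thawed, plated and cultured 48 h, then medium was changed to serum-free induction medium. Chemicals were added in duplicate (100 uM top, half-log steps, 0.5% DMSO) for 48 h. Lysates were analyzed by qRT-PCR for IL6R expression.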

Read-out in assay [6]: Keratin 19 (KRT19), KRT19 (gene 3880)
The experiment in a line: LTEA_HepaRG_KRT19: Life Technologies and Expression Analysis (LTEA) Assay for Keratin 19 (KRT19) using HepaRG (AID 2283512). The method, boiled down:
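KRT19 transcript levels, measured by Fluidigm qRT-PCR against three housekeeping genes, are fitted for gain or loss of signal relative to DMSO. Human HepaRG cells receive test chemicals (top 100 uM, half-log steps, 0.5% DMSO) for 48 hours.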

Read-out in assay [7]: JUN Transcription Factor, JUN (gene 3725)
The experiment in a line: LTEA_HepaRG_JUN: Life Technologies and Expression Analysis (LTEA) Assay for JUN Transcription Factor using HepaRG (AID 2283513). In outline: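 Read-out is JUN transcript level by TaqMan qRT-PCR, normalized to ACTB, GAPDH and POLR2A, after 48 h chemical treatment of HepaRG cells. Concentration-response spanned eight half-log points up to 100 uM in 0.5% DMSO.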

Read-out in assay [8]: Lipase C (LIPC), LIPC (gene 3990)
The experiment in a line: LTEA_HepaRG_LIPC: Life Technologies and Expression Analysis (LTEA) Assay for Lipase C (LIPC) using HepaRG (AID 2283514). The method, boiled down:
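In this multiplexed gene-expression screen, human HepaRG cultures received test chemicals for 48 h across eight concentrations with 100 uM highest, in duplicate. Values reflect LIPC mRNA induction or suppression versus DMSO vehicle, from normalized qRT-PCR.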

Read-out in assay [9]: Lipoprotein lipase (LPL), LPL (gene 4023)
The experiment in a line: LTEA_HepaRG_LPL: Life Technologies and Expression Analysis (LTEA) Assay for Lipoprotein lipase (LPL) using HepaRG (AID 2283515). The method, boiled down: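 Concentration-response testing used half-log steps from 100 uM in 0.5% DMSO on human HepaRG cells, 48 h, duplicate wells. Phenobarbital 1 mM served as induction control; LPL mRNA was normalized to ACTB, GAPDH, POLR2A.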

Read-out in assay [10]: MicroRNA 122 (MIR122), gene 406906
The experiment in a line: LTEA_HepaRG_MIR122: Life Technologies and Expression Analysis (LTEA) Assay for MicroRNA 122 (MIR122) using HepaRG (AID 2283516). Further: the transcript read is the microRNA miR-122. In outline:
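Human liver HepaRG cultures receive test chemicals for 48 h at eight half-log concentrations from 100 uM. Expression is quantified by qRT-PCR with ACTB/GAPDH/POLR2A normalization and fitted bidirectionally against 0.5% DMSO.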

Read-out in assay [11]: matrix metalloproteinase-10 (MMP10), MMP10 (gene 4319)
The experiment in a line: LTEA_HepaRG_MMP10: Life Technologies and Expression Analysis (LTEA) Assay for matrix metalloproteinase-10 (MMP10) using HepaRG (AID 2283517). In outline: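 In differentiated HepaRG cultures kept in 0.5% DMSO, test chemicals act for 48 h over an eight-point range with a top dose of 100 uM. Expression is then quantified by TaqMan RT-PCR against ACTB, GAPDH and POLR2A.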

Read-out in a further assay: MYC, MYC (gene 4609)
Put plainly: LTEA_HepaRG_MYC: Life Technologies and Expression Analysis (LTEA) Assay for MYC using HepaRG (AID 2283518). The method, boiled down: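 HepaRG, ~100,000 cells/well, collagen I; 48 h plating; serum-free induction medium; 48 h dosing, duplicate, 100 uM top, half-log, 0.5% DMSO; total RNA → qRT-PCR MYC; gain/loss fit vs DMSO.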

Read-out in assay [12]: matrix metalloproteinase-3 (MMP3), MMP3 (gene 4314)
The experiment in a line: LTEA_HepaRG_MMP3: Life Technologies and Expression Analysis (LTEA) Assay for matrix metalloproteinase-3 (MMP3) using HepaRG (AID 2283519). In outline:
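Human liver HepaRG cultures received chemicals (top concentration 100 uM, 0.5% DMSO) for 48 h in duplicate. MMP3 mRNA induction or loss was then assessed via TaqMan qRT-PCR with housekeeping-gene normalisation.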

Read-out in assay [13]: Paternally Expressed 10 (PEG10), PEG10 (gene 23089)
The experiment in a line: LTEA_HepaRG_PEG10: Life Technologies and Expression Analysis (LTEA) Assay for Paternally Expressed 10 (PEG10) using HepaRG (AID 2283520). The method, boiled down:
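Human HepaRG cultures are dosed for 48 h across an eight-point half-log series starting at 100 uM, with 0.5% DMSO as vehicle and baseline. Gain or loss of PEG10 transcript is measured by qRT-PCR and fitted in both directions.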

Read-out in assay [14]: Protein phosphatase 2A (PPP2R4), PTPA (gene 5524)
The experiment in a line: LTEA_HepaRG_PPP2R4: Life Technologies and Expression Analysis (LTEA) Assay for Protein phosphatase 2A (PPP2R4) using HepaRG (AID 2283522). In outline: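 Cells were plated, cultured 48 h, switched to serum-free induction medium, then dosed for 48 h (8 points, max 100 uM, 0.5% DMSO). RNA was isolated and PPP2R4 expression measured by TaqMan qRT-PCR.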

Read-out in assay [15]: Phosphatase and tensin (PTEN), PTEN (gene 5728)
The experiment in a line: LTEA_HepaRG_PTEN: Life Technologies and Expression Analysis (LTEA) Assay for Phosphatase and tensin (PTEN) using HepaRG (AID 2283523). In outline:
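Expression of PTEN is quantified in the human liver line HepaRG following two days of dosing (top concentration 100 uM, half-log dilutions, 0.5% DMSO). Values derive from bidirectional curve fitting relative to DMSO controls.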

Read-out in assay [16]: Nuclear factor NF-kappa-B p105 subunit (Homo sapiens) (UniProt P19838)
Put plainly: LTEA_HepaRG_NFKB1: Life Technologies and Expression Analysis (LTEA) Assay for Nuclear Factor Kappa B Subunit 1 (NFKB1) using HepaRG (AID 2283521).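 Further: TaqMan qRT-PCR transcript normalised to ACTB GAPDH and POLR2A housekeeping genes.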 The method, boiled down:
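Differentiated human HepaRG cells were exposed for 48 h in serum-free induction medium to eight concentrations (top 100 uM, half-log steps, 0.5% DMSO), in duplicate. NFKB1 mRNA was measured by TaqMan qRT-PCR, normalized to ACTB/GAPDH/POLR2A, and fitted bidirectionally against DMSO.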

Read-out in assay [17]: solute carrier (SLC22A1), SLC22A1 (gene 6580)
The experiment in a line: LTEA_HepaRG_SLC22A1: Life Technologies and Expression Analysis (LTEA) Assay for solute carrier (SLC22A1) using HepaRG (AID 2283524). In outline: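 Transcript induction or suppression of SLC22A1 in human HepaRG cultures is scored after 48 h chemical treatment, with DMSO (0.5%) as baseline for bidirectional fitting. Concentrations span eight half-log points topping at 100 uM.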

Read-out in assay [18]: Potassium channel subfamily K member 1 (KCNK1), KCNK1 (gene 3775)
The experiment in a line: LTEA_HepaRG_KCNK1: Life Technologies and Expression Analysis (LTEA) Assay for Potassium channel subfamily K member 1 (KCNK1) using HepaRG (AID 2283511). In outline:
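Human HepaRG cultures receive test chemicals for 48 h in 0.5% DMSO, top concentration 100 uM with half-log dilutions. Induction or suppression of KCNK1 mRNA relative to DMSO is derived by bidirectional fitting of qRT-PCR data.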

Drawing on PubChem BioAssay (EPA / NIEHS), this text covers outcome and AC50 for four compounds.

Activity calls are given as the source filed them. How the source made its calls: active means hit-call score of the fitted dose curve at least 0.9, where 1 is the maximum; inactive means score below 0.9.

Nuclear factor NF-kappa-B p105 subunit (Homo sapiens), sequence (P19838 whole entry, looked up): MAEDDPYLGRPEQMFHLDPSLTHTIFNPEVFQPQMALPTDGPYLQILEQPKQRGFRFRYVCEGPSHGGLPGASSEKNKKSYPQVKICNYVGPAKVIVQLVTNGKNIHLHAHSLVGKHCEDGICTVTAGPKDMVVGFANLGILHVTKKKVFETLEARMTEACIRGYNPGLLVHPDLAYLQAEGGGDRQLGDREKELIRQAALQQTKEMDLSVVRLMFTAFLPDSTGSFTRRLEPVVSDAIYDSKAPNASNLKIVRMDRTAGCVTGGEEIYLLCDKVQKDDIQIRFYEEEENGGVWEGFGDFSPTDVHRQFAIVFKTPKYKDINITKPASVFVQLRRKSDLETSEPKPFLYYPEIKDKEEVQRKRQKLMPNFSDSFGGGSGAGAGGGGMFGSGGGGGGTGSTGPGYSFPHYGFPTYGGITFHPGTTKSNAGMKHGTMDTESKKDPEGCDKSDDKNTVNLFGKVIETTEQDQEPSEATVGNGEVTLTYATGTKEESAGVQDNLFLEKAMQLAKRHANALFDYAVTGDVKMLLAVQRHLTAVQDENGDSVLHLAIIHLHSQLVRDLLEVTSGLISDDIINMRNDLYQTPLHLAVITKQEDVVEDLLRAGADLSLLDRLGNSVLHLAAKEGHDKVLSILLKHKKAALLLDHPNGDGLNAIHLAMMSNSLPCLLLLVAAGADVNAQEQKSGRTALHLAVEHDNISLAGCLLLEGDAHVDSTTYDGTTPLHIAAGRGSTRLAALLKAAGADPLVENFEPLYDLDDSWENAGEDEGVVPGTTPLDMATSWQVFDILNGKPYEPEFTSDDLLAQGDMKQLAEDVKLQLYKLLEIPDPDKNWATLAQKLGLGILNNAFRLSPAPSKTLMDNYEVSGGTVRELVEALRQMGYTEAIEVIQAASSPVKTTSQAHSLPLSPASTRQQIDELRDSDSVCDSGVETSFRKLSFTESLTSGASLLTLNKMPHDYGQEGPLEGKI

`COc1ccc(O)c(C(C)(C)C)c1`: the outcome (with HGF (gene 3082); in assay [1]; in assay [2]; in assay [3]; in [4]; in [5]) was inactive. Besides, the outcome in assay [6], in assay [7], in assay [8], in assay [9], in [10] and in assay [11] was inactive. The outcome with MYC, MYC (gene 4609) was “inactive”; in assay [12], “inactive”; in [13], “inactive”; in [14] it was “inactive”; in [15], “inactive”.

As for `ClC1=C(Cl)[C@]2(Cl)[C@@H]3[C@H]4C[C@H]([C@@H]5O[C@H]45)[C@@H]3[C@@]1(Cl)C2(Cl)Cl`, the call (with HGF (gene 3082); in [3]; in [4]; in [6]; in assay [9]; in assay [11]) was inactive. Also, the compound was called inactive in assay [12], in [13], in [16], in [14] and in assay [15]. The AC50 (commonly the concentration at which the activity in the assay is half-maximal) was 5.52 µM (active) in [1]; 9.92 µM (active) in assay [2]; 9.92 µM (active) in assay [5]; 50 µM (active) in assay [8]; 31.6 µM (active) in [10]; 11 µM (active) with MYC, MYC (gene 4609). Besides, in [17], the concentration at half-maximal activity (AC50) is 31.7 µM (active).

On to `CC(C)C(=O)OCC(C)(C)C(OC(=O)C(C)C)C(C)C` (stereo unspecified), for which the call (in the assay with HGF (gene 3082); in assay [1]; in assay [2]; in [4]; in [5]; in assay [18]) was inactive. Besides, the outcome was “inactive” in assay [6]; “inactive” in assay [8]; “inactive” in assay [9]; “inactive” in assay [10]; “inactive” in assay [11]; “inactive” with MYC, MYC (gene 4609). Besides, the outcome in assay [12], in assay [13], in [16], in assay [14], in [15] and in assay [17] was inactive.

`ClC1=C(Cl)[C@]2(Cl)[C@@H]3[C@@H]4C[C@@H]([C@H]5O[C@@H]45)[C@@H]3[C@@]1(Cl)C2(Cl)Cl`: the call (with HGF (gene 3082); in assay [4]; in assay [18]; in [6]; in assay [8]; in [9]) was inactive. The compound was called inactive in [10], in assay [11], in [12], in assay [13], in assay [16] and in assay [14]. The half-maximal activity concentration (AC50) in assay [1] was 9.92 µM (active); in [2] it was 9.92 µM (active); in assay [5] it was 0.00506 µM (active); with MYC, MYC (gene 4609), 9.92 µM (active); in assay [15], 0.0333 µM (active); in assay [17], 50 µM (active).
